Inconclusive results are not listed. Activity calls are given as the source filed them. Unless noted, the call rests on the fitted dose curve; in most records, active means well fitted curve in the direction sought with a large enough effect in the repeat runs; inconclusive means weak or mixed curves; inactive means no such curve, though single readings can be large; an effect the other way counts as inactive or inconclusive.
What was measured:
[1] = A CellTox Green Cytotoxicity Assay to monitor cytotoxicity in HepG2 cells - 0 hour (AID 1224882); further: nearly all actives have a fitted effect of over 35% in size
Procedure, shortened: (§1)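 Cytotoxicity was tracked as dead-cell DNA fluorescence in HepG2 cells treated with test compounds at 37 C; each time-point value comes from one kinetic series spanning 0, 8, 16, 24, 32 and 40 h.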

[2] = A CellTox Green Cytotoxicity Assay to monitor cytotoxicity in HepG2 cells - 32 hour (AID 1224883); further: nearly all actives have a fitted effect of over 50% in size
Procedure, shortened: as §1

[3] = A CellTox Green Cytotoxicity Assay to monitor cytotoxicity in HEK293 cells - 8 hour (AID 1224884); further: nearly all actives have a fitted effect of over 35% in size
Procedure, shortened: (§2)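 Real-time, in one plate: 600 HEK293 cells/well with dead-cell DNA dye, pinned compound after 5 h, 37 C incubation over 40 h; viable cells give no appreciable fluorescence.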

[4] = qHTS RealTime-Glo MT Cell Viability Assay in HepG2 cells - 16 hour (AID 1224885); further: nearly all actives have a fitted effect of over 50% in size
Procedure, shortened: (§3)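 HepG2 cells were seeded at 600 cells/well together with NanoLuc luciferase and a cell-permeant prosubstrate, preincubated 5 h at 37 C/5% CO2, then pin-dosed with compounds in DMSO. Nonlytic luminescence from viable cells was read at each time point.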

[5] = qHTS RealTime-Glo MT Cell Viability Assay in HEK293 cells - 24 hour (AID 1224886); further: top concentration of the series differs between compounds; nearly all actives have a fitted effect of over 50% in size
Procedure, shortened: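 HEK293 cells were seeded at 600 cells/well together with NanoLuc luciferase and cell-permeant prosubstrate, preincubated 5 h at 37 C/5% CO2, then given compound in DMSO by pintool. Luminescence from viable-cell prosubstrate reduction was read repeatedly over 40 h.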

[6] = qHTS RealTime-Glo MT Cell Viability Assay in HEK293 cells - 8 hour (AID 1224887); further: top concentration of the series differs between compounds; nearly all actives have a fitted effect of over 50% in size
Procedure, shortened: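 Kinetic, non-lysing viability readout. Seed HEK293 (600/well) with reagent, incubate 5 h at 37 C/5% CO2, pin 23 nL compound in DMSO, incubate at 37 C, read luminescence at 0, 8, 16, 24, 32, 40 h.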

[7] = qHTS RealTime-Glo MT Cell Viability Assay in HepG2 cells - 0 hour (AID 1224889); further: nearly all actives have a fitted effect of over 50% in size
Procedure, shortened: as §3

[8] = A CellTox Green Cytotoxicity Assay to monitor cytotoxicity in HepG2 cells - 8 hour (AID 1224890); further: nearly all actives have a fitted effect of over 45% in size
Procedure, shortened: as §1

[9] = qHTS assay to identify small molecule antagonists of the estrogen receptor alpha (ER-alpha) signaling pathway using the BG1 cell line in the presence of 0.1 nM 17-beta-estradiol - cell viability counter screen (AID 1259241); further: nearly all actives have a fitted effect of over 40% in size
Procedure, shortened: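 Following 5 days in phenol red-free medium with charcoal-stripped serum, VM7Luc4E2 cells received test compounds alongside 0.1 nM 17beta-estradiol (final) at 37C for 22 hr. Live cells were then quantified via protease-substrate fluorescence.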

[10] = qHTS assay to identify small molecule antagonists of the androgen receptor (AR) signaling pathway using the MDA cell line in the presence of 0.5 nM R1881 - cell viability counter screen (AID 1259242); further: nearly all actives have a fitted effect of over 45% in size
Procedure, shortened: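 Cells seeded at 3,000/well and allowed 5 hr at 37C, 0% CO2 before compound transfer and R1881 (0.5 nM final) addition; 16 hr later, live-cell protease fluorescence indicated cytotoxicity.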

[11] = qHTS assay to identify small molecule phospholipidosis (PLD) inducers (AID 1259344; active means well fitted curve in the direction sought with a large enough effect; an effect the other way counts as inactive or inconclusive)
Procedure, shortened: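 Accumulated phospholipid, stained red by LipidTOX during 24 h compound treatment of HepG2 cells at 37 C, is quantified from images as pit number and intensity, normalised per cell using Hoechst-stained nuclei.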

[12] = qHTS assay to identify small molecule HDAC inhibitors (AID 1259364);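 further: wild-type HCT-116 cells with endogenous class I/II HDAC activity; top concentration of the series differs between compounds; nearly all actives have a fitted effect of over 45% in size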
Procedure, shortened: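 HCT-116 wt cells, 1,500/well, overnight attach. Compounds (DMSO) 2 h, 37 °C. HDAC-Glo I/II, 30 min RT. Luminescence.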

[13] = qHTS assay to identify small molecule HDAC inhibitors - cell viability counter screen (AID 1259365)
Procedure, shortened: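 HCT-116 wild-type, overnight attachment; 2hr drug exposure, 37C; CellTiter-Glo luminescent ATP readout after 30min RT.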

[14] = qHTS assay to identify small molecule agonists of the sonic hedgehog signaling (Shh) pathway - cell viability counter screen (AID 1259366); further: nearly all actives have a fitted effect of over 50% in size
Procedure, shortened: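 Compounds in DMSO were pin-transferred onto 3T3 Gli1-Luc cells that had settled 4hr; plates then stood 24hr at 37C and 5% CO2. One hour before the end, CellTiter-Fluor was added and fluorescence recorded.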

[15] = qHTS assay to identify small molecule antagonists of the sonic hedgehog signaling (Shh) pathway - cell viability counter screen (AID 1259367); further: nearly all actives have a fitted effect of over 55% in size
Procedure, shortened: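 CellTiter-Fluor signal in conditioned medium-stimulated 3T3 Gli1-Luc cells, 23 hr compound exposure, 37C.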

[16] = qHTS assay to identify small molecule agonists of the sonic hedgehog signaling (Shh) pathway (AID 1259368; calls by dose curve;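 further: NIH/3T3-derived 3T3Gli1-Luc cells carrying a stable Gli1-driven firefly luciferase reporter; series mostly up to about 92 µM; nearly all actives have a fitted effect of over 15% in size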)
Procedure, shortened: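 Following a 24 hr incubation with DMSO-dissolved compounds at 37 C, 5% CO2, Gli1-Luc NIH/3T3-derived cells received luciferase reagent for 30 min at room temperature prior to luminescence measurement.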

[17] = qHTS assay to identify small molecule antagonists of the sonic hedgehog signaling (Shh) pathway (AID 1259369; calls by dose curve; further: nearly all actives have a fitted effect of over 45% in size)
Procedure, shortened: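 Read-out is luminescence from a firefly luciferase gene controlled by the Gli1 response element, in 3T3Gli1-Luc cells pre-incubated 4hr then exposed to compounds and conditioned medium for 24hr.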

[18] = A CellTox Green Cytotoxicity Assay to monitor cytotoxicity in HEK293 cells - 16 hour (AID 1224888); further: nearly all actives have a fitted effect of over 35% in size
Procedure, shortened: as §2

[19] = target: Androgen receptor (Homo sapiens) (UniProt P10275); assay: qHTS assay to identify small molecule antagonists of the androgen receptor (AR) signaling pathway using the MDA cell line in the presence of 0.5 nM R1881 (AID 1259243); further: nearly all actives have a fitted effect of over 50% in size
Procedure, shortened: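 Luminescence from an AR/GR-responsive MMTV-luciferase construct in MDA-kb2 breast carcinoma cells, read 30 min after ONE-Glo, following 16 hr co-treatment with compounds and 0.5 nM R1881.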

[20] = target: Estrogen receptor (Homo sapiens) (UniProt P03372); assay: qHTS assay to identify small molecule antagonists of the estrogen receptor alpha (ER-alpha) signaling pathway using the BG1 cell line in the presence of 0.1 nM 17-beta-estradiol (AID 1259244); further: nearly all actives have a fitted effect of over 50% in size
Procedure, shortened: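 Luciferase signal from VM7Luc4E2 ERE-reporter cells, co-dosed with test compound and 0.1 nM final 17beta-estradiol for 22 h, read with ONE-Glo.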

Measured: Potency

Androgen receptor (Homo sapiens), sequence (P10275 whole entry, looked up): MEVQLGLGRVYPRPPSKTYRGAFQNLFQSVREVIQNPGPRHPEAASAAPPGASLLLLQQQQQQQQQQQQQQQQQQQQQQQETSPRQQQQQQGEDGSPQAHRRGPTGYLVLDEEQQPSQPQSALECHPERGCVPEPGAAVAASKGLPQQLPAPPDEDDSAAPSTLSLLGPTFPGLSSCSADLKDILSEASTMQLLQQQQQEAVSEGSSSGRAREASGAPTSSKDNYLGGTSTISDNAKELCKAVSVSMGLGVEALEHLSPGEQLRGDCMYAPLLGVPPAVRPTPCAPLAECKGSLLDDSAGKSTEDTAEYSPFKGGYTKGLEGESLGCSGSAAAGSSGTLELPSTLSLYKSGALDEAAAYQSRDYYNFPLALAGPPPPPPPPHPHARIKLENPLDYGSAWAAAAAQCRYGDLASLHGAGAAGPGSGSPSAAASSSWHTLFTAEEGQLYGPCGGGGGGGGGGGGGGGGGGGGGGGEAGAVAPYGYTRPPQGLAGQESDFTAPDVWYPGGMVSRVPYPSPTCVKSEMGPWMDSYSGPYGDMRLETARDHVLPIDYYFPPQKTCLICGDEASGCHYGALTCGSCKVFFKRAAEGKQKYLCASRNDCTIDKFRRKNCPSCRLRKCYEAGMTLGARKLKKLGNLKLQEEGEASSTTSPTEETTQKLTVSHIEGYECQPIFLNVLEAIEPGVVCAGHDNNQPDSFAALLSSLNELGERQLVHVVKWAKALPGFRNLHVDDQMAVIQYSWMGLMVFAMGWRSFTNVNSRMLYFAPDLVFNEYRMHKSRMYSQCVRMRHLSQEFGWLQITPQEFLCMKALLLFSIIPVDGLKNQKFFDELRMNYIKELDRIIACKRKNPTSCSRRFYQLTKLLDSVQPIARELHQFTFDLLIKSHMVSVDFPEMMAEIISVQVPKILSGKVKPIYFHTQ
Estrogen receptor (Homo sapiens), sequence (P03372 whole entry, looked up): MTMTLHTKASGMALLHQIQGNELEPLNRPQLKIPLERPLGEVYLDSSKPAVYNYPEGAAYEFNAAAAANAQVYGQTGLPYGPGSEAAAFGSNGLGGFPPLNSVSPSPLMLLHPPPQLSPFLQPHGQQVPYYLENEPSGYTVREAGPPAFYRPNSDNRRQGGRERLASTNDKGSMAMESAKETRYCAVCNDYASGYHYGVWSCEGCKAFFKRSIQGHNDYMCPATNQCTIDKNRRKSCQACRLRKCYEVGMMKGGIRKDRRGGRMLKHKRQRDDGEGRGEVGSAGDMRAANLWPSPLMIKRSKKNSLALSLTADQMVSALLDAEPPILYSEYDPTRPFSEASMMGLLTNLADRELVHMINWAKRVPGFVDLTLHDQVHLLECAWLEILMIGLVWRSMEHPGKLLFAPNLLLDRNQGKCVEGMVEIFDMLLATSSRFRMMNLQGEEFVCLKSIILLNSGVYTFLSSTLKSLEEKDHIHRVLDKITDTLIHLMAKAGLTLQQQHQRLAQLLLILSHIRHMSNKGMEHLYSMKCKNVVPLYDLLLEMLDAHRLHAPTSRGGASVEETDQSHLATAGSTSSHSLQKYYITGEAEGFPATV

CCOC(=O)c1ccc(N)cc1
not listed: [18] | [19] | [20]
inactive: all other assays above

Cc1ccc([N+](=O)[O-])cc1S(=O)(=O)O
not listed: [5] | [11]
inactive: all other assays above

CCCCCCCCCCO
not listed: [11] | [18] | [19]
inactive: all other assays above

COc1cc(OC)c(C(=O)CCCN2CCCC2)c(OC)c1
not listed: [5] | [20]
inactive: all other assays above

COCCCN
not listed: [11] | [18] | [19]
inactive: all other assays above

CCOCCOCCOCCO
not listed: [11] | [19] | [20]
inactive: all other assays above

CCCCCCCCCCCCCCCC(=O)OC(C)C
not listed: [19] | [20]
inactive: all other assays above

COCCOC(=O)c1ccccc1C(=O)OCCOC
not listed: [11] | [19] | [20]
inactive: all other assays above

Cc1ccc2ncccc2c1
not listed: [11] | [18] | [19]
inactive: all other assays above

C=CCc1ccc(OC)c(OC)c1
not listed: [11] | [19] | [20]
inactive: all other assays above

C=C(C)[C@H]1CC=C(C)C(=O)C1
not listed: [5] | [11] | [19] | [20]
inactive: all other assays above

COc1ccc(CCC(C)=O)cc1
not listed: [5] | [11] | [19] | [20]
inactive: all other assays above

CC(CCO)CC(C)(C)C (configuration not stated)
not listed: [5] | [11] | [18]
inactive: all other assays above

COc1ccc([N+](=O)[O-])cc1N
not listed: [5] | [11] | [18] | [19]
inactive: all other assays above

O=C(O)c1ccc(C(=O)O)c(C(=O)O)c1
not listed: [5] | [11] | [18]
inactive: all other assays above

COC(=O)c1cccnc1
not listed: [5] | [18] | [20]
inactive: all other assays above
